USP7 inh = inhibitors of human USP7 deubiquitinase; Ubiquitin carboxyl-terminal hydrolase 7 (Homo sapiens), Q93009; purified USP7, Ub-rhodamine cleavage fluorescence; inhibition, % at 20 µM; actives 0.3% (n = 47,000); AID 1645854, 2021
UCHL1 inh = inhibitors of human UCHL1 deubiquitinase; inhibition, % at 20 µM; actives 0.2% (n = 47,000); purified UCHL1, Ub-rhodamine cleavage fluorescence
OTUD3 inh = inhibitors of human OTUD3 deubiquitinase; actives 0.7% (n = 47,000); purified OTUD3, Ub-rhodamine fluorescence, 2 h; inhibition, % at 25 µM; AID 1645858, 2021
Numbers stand for hits; - = inactive. Sampled rows, rich in hits. Any-hit rate of the full collection: about 1.1%. Rule as the data show it: active = inhibition above about 30%; inactive = the rest.

SMILES	USP7 inh	UCHL1 inh	OTUD3 inh
O=C1NCc2ccccc2CC12CCCCN2Cc1ccncc1 (stereo not drawn)	-	-	-
O=C(CN1CC=C(c2ccccc2)CC1)Nc1ccc(S(=O)(=O)N2CCOCC2)cc1	-	-	-
COCCN1C[C@@H](C)[C@@]2(COCCN(C(=O)c3ccccn3)C2)C1	-	-	-
Nc1nc(N)n2c(N)nnc2n1	-	-	-
CC1Oc2cc3c(-c4c(O)cc(O)c5c(O)c6c(cc45)OC(C)C(C)C6=O)c(O)cc(O)c3c(O)c2C(=O)C1C (stereo not drawn)	85.4	88.4	83.7
C/C=C/C(=O)Nc1ccc(N2CCN(C)CC2)cc1	-	-	-
CN(C)[C@H]1C(=O)C(C(N)=O)=C(O)C2(O)C(=O)C3=C(O)c4c(O)cccc4C(C)(O)C3C(O)C12 (stereo partly drawn)	-	42.5	-
C=C/C(=C/C(=O)C[C@H](C)C[C@@H](C)CC[C@H](O)[C@H](C)C(=O)CC(O)[C@H](C)[C@@H](C)OC(=O)C[C@@H](O)C1=C(C)C(=O)OC1=O)CC (stereo partly drawn)	77.5	91.5	89.5
Cc1n[nH]c(C)c1CC(=O)N1C[C@@H](O)[C@H](N2CCCC2)C1	-	-	-
COc1c2c(cc3c1OCO3)[C@]13C=C[C@H](OC)CC1N(C2)CC3O (stereo partly drawn)	-	-	-
Cn1ncc2c(NCCc3cnc[nH]3)c(C(=O)O)cnc21	-	-	-
COc1cc(O)cc2c1C(=O)O[C@@H](C)CCCC(=O)CCCCC2	-	-	-
COC1=C(C2=C(OC)C(=O)c3cc4c(c(O)c3C2=O)C(=O)OC(C)C4)C(=O)c2c(cc3c(c2O)C(=O)OC(C)C3)C1=O (stereo not drawn)	-	39.6	63.6
O=C1CSC(c2ccc3c(c2)OCO3)c2c(n(C3CCCCCC3)[nH]c2=O)N1 (stereo not drawn)	-	-	-
COc1c2c(c(O)c3c1C(=O)c1c(cc(O)c(C)c1O)C3=O)-c1c(cc3c(c1O)C(=O)OC3O)CC2 (stereo not drawn)	55.1	68.5	89.0

Screening results deposited in PubChem by Buhrlage Lab, Dana-Farber Cancer Institute and Novartis Institutes for BioMedical Research (Cambridge, Mass).
